# Assay outcomes from PubChem.
# HIF-2a inh = inhibitors of HIF-2a; 786-0 RCC cells HIF-2a reporter, luciferase luminescence, overnight; inhibition, % at 18.8 µM; 360,000 tested, 0.72% active; AID 624352;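 active means inhibition of the luminescence signal of 40% or more relative to plate controls, in a single-dose primary screen at 18.75 µM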
# CF NFkB inh = cystic fibrosis NF-kB activation inhibition. KKLEB NF-kB-GFP reporter, PAF-induced, GFP fluorescence overnight. inhibition, % at 5 µM. 360,000 tested, 0.86% active. AID 588850;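 active means at least 50% inhibition at 5 µM, scaled per plate between neutral and stimulator controls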;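 further: PAF is a Pseudomonas aeruginosa culture filtrate used as stimulus; plate controls were PAF-stimulated DMSO wells for no effect and unstimulated DMSO wells for full effect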
# B2AR ag = activates human beta-2 adrenergic receptor causing internalization; 340,000 tested, 0.43% active; P07550; response, % (no concentration beside the values); Am2.2-beta2AR cells, FAP receptor internalization, flow cytometry;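 active means response above a set limit, near 3 SD of response in nonfluorescent compounds, cut at about 42% in these data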
# Target sequence (P07550 whole entry, looked up): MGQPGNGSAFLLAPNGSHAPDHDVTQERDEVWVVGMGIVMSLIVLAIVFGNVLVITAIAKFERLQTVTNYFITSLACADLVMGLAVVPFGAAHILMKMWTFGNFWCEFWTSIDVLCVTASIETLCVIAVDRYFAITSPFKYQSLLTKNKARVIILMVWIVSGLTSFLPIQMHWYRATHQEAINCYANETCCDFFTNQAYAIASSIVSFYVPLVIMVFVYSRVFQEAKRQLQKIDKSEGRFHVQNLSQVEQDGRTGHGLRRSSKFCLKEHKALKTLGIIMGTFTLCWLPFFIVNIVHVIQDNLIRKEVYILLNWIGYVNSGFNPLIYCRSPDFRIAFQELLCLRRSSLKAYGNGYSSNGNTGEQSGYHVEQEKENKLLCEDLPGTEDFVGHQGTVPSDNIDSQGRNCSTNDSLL
# TRPM1 prom inh = MITF TRPM1 promoter inhibition in SK-MEL-5 cells; inhibition, % at 12.5 µM; 330,000 tested, 0.83% active; SK-MEL-5 TRPM1 promoter luciferase, 24 h;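 active means mean inhibition across replicates of 60% or more, whatever share of single replicates reaches that level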
# Peg3 prom inh = Peg3 promoter activity inhibition. HeLa PEG-Prom luciferase reporter, luminescence, overnight. 360,000 tested, 1.7% active. AID 588405. inhibition, % at 20 µM;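 active means inhibition of at least 50% at 20 µM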
# KKLEB tox = CF airway cell cytotoxicity counter-screen; KKLEB CF airway cells viability, ATPlite luminescence, overnight; stronger effect = lower value; cells stimulated with P. aeruginosa culture filtrate; 360,000 tested, 0.36% active; activity change (cytotoxicity), % at 5 µM;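 active means corrected activity change at or below -50% at 5 µM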
# CF NFkB inh conf = confirmation of cystic fibrosis induced NF-kB inhibitors | shares compounds with CF NFkB inh | KKLEB CF airway cells, PAF-induced NF-kB-GFP fluorescence, overnight | inhibition, % at 5 µM | 1,300 tested, 64% active | AID 602472; in the data active means inhibition above about 40%;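 further: stimulus PAF is a Pseudomonas aeruginosa filtrate and not platelet activating factor; plate controls were DMSO wells with stimulus for no effect and unstimulated DMSO wells for full effect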
# Numbers without * were called inactive; / = no result shown. Rows were chosen to be rich in hits. Some 2.8% of all compounds tested hit in one or more screens of this group.
SMILES,HIF-2a inh,CF NFkB inh,B2AR ag,TRPM1 prom inh,Peg3 prom inh,KKLEB tox,CF NFkB inh conf
COc1ccc(CNCC(O)(c2ccc(Cl)cc2)c2ccc(Cl)cc2)cc1,12,17,25,6,19,-7,/
COc1ccc(OC)c(CCNC(=O)c2ccc3c(c2)N(Cc2ccccc2)CCS3)c1,5,-5,-3,-20,22,1,/
C=CCOc1cccn2c(N(C=O)Cc3ccccc3)c(CC)nc12,4,18,/,/,0,5,/
CCCCOC(=O)Nc1ccc(S(=O)(=O)Nc2nc(C)cc(C)n2)cc1,21,53*,19,8,9,2,39
CC(C)CC(NC(=O)CCC(=O)OCC(=O)[C@@]1(O)CCC2[C@@H]3CCC4=CC(=O)C=C[C@]4(C)C3[C@@H](O)C[C@@]21C)C(=O)O (stereo partly drawn),24,83*,4,-11,-3,30,19
O=C(Nc1ncnc2c1C(c1ccccc1)c1c(ccc3ccccc13)O2)c1ccccc1 (stereo not drawn),17,39,-5,16,34,-15,/
O=C(NCc1ccccc1)C(C1CC1)n1c(=O)c(-c2ccco2)nc2ccccc21 (stereo not drawn),3,/,/,/,/,/,/
CCCS(=O)(=O)NC(=O)C1(C)CCCN(C(=O)/C=C/c2ccccc2)C1 (stereo not drawn),14,-23,/,/,14,10,/
NS(=O)(=O)c1ccc(CCNc2nn3c(-c4cccc(OC(F)(F)F)c4)cnc3s2)cc1,23,53*,/,/,102*,-41,70*
CCn1c2ccccc2c2cc(/C=N/O)ccc21,3,72*,27,-2,-20,-9,62*
CC(C)N(C(=O)[C@H]1C[C@H](CC(=O)NCc2cccc(C(F)(F)F)c2)C(=O)N2CCc3c([nH]c4ccc(Cl)cc34)[C@]12C)C(C)C,-16,60*,3,28,59*,-41,39
COc1cccc(-c2ccc3c(c2)N(Cc2ccc(F)cc2)C(=O)C(C)S3)c1 (stereo not drawn),-8,-8,/,/,2,21,/
O=C(NC1CCc2ccccc21)c1cc(COc2ccc(F)cc2Cl)on1 (stereo not drawn),-22,14,11,6,-5,-11,/
COc1cc(N=CC2=C(O)c3ccccc3C2=O)cc(OC)c1,-166,22,-2,-60,-175,1,/
CCN(CC(=O)Nc1ccc(NC(C)=O)cc1)C(=O)c1ccc(COc2ccc(C(C)(C)C)cc2)cc1,-9,14,2,11,-96,0,/
C[C@@H]1CN([C@H](C)CO)C(=O)CCCn2cc(nn2)CO[C@H]1CN(C)C(=O)OCc1ccccc1,3,-7,/,/,3,12,/
C[C@]1(CC/C(=C/CO)CO)[C@H](C=O)CC[C@@]23COC(=O)C2=CCC[C@@H]31,18,-19,/,/,-2,-8,/
COc1cc(CCN(C(=O)c2cc3ccccc3[nH]2)C(C)c2nc3ccccc3[nH]2)cc(OC)c1 (stereo not drawn),18,-5,/,/,35,-32,/
CCOC(=O)N1CCN(S(=O)(=O)c2ccc(C(=O)Nc3sc4c(c3C(N)=O)CC(C)(C)NC4(C)C)cc2)CC1,12,2,12,3,-11,-5,/
c1csc(Cc2nn3c(-c4ccncc4)nnc3s2)c1,18,50*,-4,-13,-5,5,49*
CCOC(=O)c1c(C)[nH]c(C)c1C(=O)CSc1nc2ccccc2c(=O)n1-c1ccc(CC)cc1,-11,56*,6,12,44,-19,37
Nc1ncnc(NCc2ccc(F)cc2)c1[N+](=O)[O-],8,64*,-2,1,-6,-24,64*
Cc1ccc([C@H]2C[C@@H](O)[C@H](n3cc(COC(=O)c4ccccc4)nn3)CN2C(=O)c2cccs2)cc1,-2,-23,/,/,-6,3,/
COCCOC(=O)c1[nH]c2c(c1C)C(=O)CC(c1ccco1)C2 (stereo not drawn),-4,37,25,/,-2,-11,/
COc1ccc(-c2cn[nH]c2-c2ccc(OCc3ccc([N+](=O)[O-])cc3)cc2O)cc1,-1,70*,6,-21,-1,2,82*
SMILES,HIF-2a inh,CF NFkB inh,B2AR ag,TRPM1 prom inh,Peg3 prom inh,KKLEB tox,CF NFkB inh conf
O=C(Nc1ccc2ccccc2c1)c1ccccc1O,-49,52*,13,-5,-74,-18,79*
CCC(=O)c1ccc(O)c(CC=C(C)C)c1,20,57*,4,2,-3,-8,64*
O=C1NC[C@H](CCCCN2C[C@H](Cc3ccccc3)N(CCc3ccccc3)C(=O)C2=O)N(CC2CCCCC2)C1=O,-2,/,/,/,/,/,/
CCOC(=O)C1(C(=O)OCC)COC(=O)C1CN1Cc2cc3ccccc3nc2C1 (stereo not drawn),24,69*,/,/,17,-2,74*
COc1cc(CC(=O)N2CCN(S(=O)(=O)c3ccc(C(C)C)cc3)CC2)cc(OC)c1OC,-1,10,/,/,3,-6,/
COCCNc1nc(Oc2cncc(Cl)c2)c2sccc2n1,8,62*,/,/,17,-20,78*
COc1cccc(N2CCN(c3nc(-c4ccccc4C)cc(=O)[nH]3)CC2)c1,-53,67*,-7,-3,104*,-6,39
COC(=O)N1C(=O)[C@@](c2ccccc2)(C(C)C)N1C(=O)OC,11,58*,-2,3,29,6,51*
C=CCOc1c(OC)cc(/C=N/Nc2cccc(C(=O)O)c2)c(Br)c1Br,-199,62*,40,-53,-141,-36,67*
COC(=O)C1(C(=O)OC)Cc2ccccc2N(S(=O)(=O)c2ccc(C)cc2)C1CC(C)=O (stereo not drawn),5,/,/,/,/,/,/
CC(C)(C)N(Cc1ccccc1)C(=O)CN1C(=O)c2ccccc2S1(=O)=O,10,13,-2,0,5,0,/
O=[N+]([O-])c1cccc(NC(=S)Nc2nc(-c3ccccc3Cl)cs2)c1,-109,50*,27,18,-35,-17,67*
COc1ccc(S(=O)(=O)N2c3ccc(F)cc3CCC2C)cc1 (stereo not drawn),20,50*,26,41,8,-5,83*
O=C(N/N=C/c1ccccc1)c1[nH]c2ccc(Br)cc2c1-c1ccccc1,31,61*,20,74*,-1,-34,85*
c1cc(-c2nnc3sc(C4CCCCC4)nn23)ccn1,19,51*,-10,-12,6,-16,64*
CC(=O)C1CCC2C3CCC4=CC(=O)CC[C@]4(C)[C@@]3(F)C(O)C[C@]12C (stereo partly drawn),27,56*,-15,-5,12,26,-50
Cc1c(NC(=O)c2cc(-c3cccs3)nc3ccccc23)c(=O)n(-c2ccccc2)n1C,9,65*,10,11,54*,-1,64*
CN1C2C=CC(=O)C1C1C(=O)N(c3ccccc3)C(=O)C12 (stereo not drawn),22,62*,/,/,38,-6,35
CC(C)OC(=O)c1cccc(C(=O)Nc2cccc(NC(=O)c3cccc(C(=O)OC(C)C)n3)n2)n1,12,57*,9,0,46,-4,62*
CC(NC(=O)OCc1ccccc1)C(=O)Oc1cc2oc(=O)cc(-c3ccccc3)c2cc1Cl (stereo not drawn),5,63*,2,-2,-15,-8,93*
NC(=O)C1CCCN(C(=O)c2ccc(-c3cccc(Cl)c3Cl)o2)C1 (stereo not drawn),-206,-4,4,-80,-284,18,/
